ATXN2 expr inh: inhibitors of ATXN2 expression; HEK-293 ATXN2-luciferase reporter, luminescence, 24 h; AID 1745845; 0.72% of 360,000 active; Potency, µM (doses to about 57 µM), for the others: at the highest dose activity change, negative = inhibition, hits mostly inhibitors; note: potency is the fitted concentration of half-maximal effect; % is set by controls: 0 for no effect and ±100 for the full control effect; nearly all actives have a fitted effect of over 55% in size
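qHTS (up to 57 uM final) was run with 24 h compound exposure of reporter cells at 37 °C. Each well was multiplexed: SteadyGlo luminescence measured ATXN2-luciferase expression after a fluorogenic Gly-Phe-AFC viability readout (25 uM final).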
HepG2 tox: counter-screen for TGF-b inhibitors: cytotoxicity in HepG2 cells; Potency, µM (doses to about 46.1 µM), for inactives: top-dose activity change, negative = cytotoxicity, hits mostly cytotoxic; HepG2 CAGA-GFP viability, ATP luminescence, 18 h; AID 588856; 0.76% of 410,000 active; note: potency is the fitted concentration of half-maximal effect
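HepG2 CAGA-GFP cells (1000/well, DMEM with 1% FBS) received compound, then TGF-beta at 500 pg/mL final, and were incubated 18 hours at 37 degrees C. Viability was read by CellTiter-Glo luminescence. Media-only wells were set as complete cell-killing and DMSO as no toxicity.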
TGFb inhibitor: blocks TGF-b signaling. Potency, µM (doses to about 46.1 µM), without a hit: top-dose activity, negative = inhibition, hits mostly inhibitors. 1.2% of 410,000 active. AID 588855. HepG2 CAGA-GFP TGF-b/SMAD3 reporter, GFP fluorescence, 18 h; TGF-beta stimulated, 500 pg/mL final; note: potency is the fitted concentration of half-maximal effect; % is set by controls: 0 for no effect and ±100 for the full control effect; nearly all actives have a fitted effect of over 65% in size
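GFP signal (ex488/em500-530) from TGF-beta-stimulated HEPG2 CAGA-GFP cells, 500 pg/mL final, 18 h at 37 degrees C in DMEM plus 1% FBS, normalized to unstimulated and DMSO-stimulated controls.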
D3 ag: D3 dopamine receptor (human) agonism. max activation, %. P35462. AID 652048. 0.58% of 410,000 active. D3R DiscoveRx beta-arrestin cells, luminescence, 90 min; in the data active = max activation above about 30%; note: 0% is about no effect
Target sequence (P35462 whole entry, looked up): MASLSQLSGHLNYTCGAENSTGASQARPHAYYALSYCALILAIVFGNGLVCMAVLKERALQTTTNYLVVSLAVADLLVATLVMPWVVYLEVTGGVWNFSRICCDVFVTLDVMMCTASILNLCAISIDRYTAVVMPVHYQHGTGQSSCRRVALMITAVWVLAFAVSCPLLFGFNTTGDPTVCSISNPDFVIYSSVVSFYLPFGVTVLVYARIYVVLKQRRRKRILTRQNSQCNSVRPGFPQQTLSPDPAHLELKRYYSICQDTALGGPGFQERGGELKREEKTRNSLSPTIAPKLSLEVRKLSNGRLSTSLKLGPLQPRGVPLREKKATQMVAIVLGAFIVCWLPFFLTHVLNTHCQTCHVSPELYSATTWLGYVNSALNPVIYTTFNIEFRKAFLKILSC
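Agonist mode: compounds and dopamine controls were applied to plated cells for 90 min at 37 degrees C after an overnight attachment at 1500 cells/well. Luminescent read-out followed 30 - 60 minutes at room temperature with DiscoveRx detection reagent.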
DRD3 antagonist: blocks the human D3 dopamine receptor; 2.5% of 360,000 active; max response, negative = inhibition, %; AID 652054; D3R cells, DiscoveRx beta-arrestin luminescence, antagonist mode; hits give low values; in the data active = max response below about -50%; inconclusive = no clear call, values can overlap the other calls; note: % is set by controls: 0 for no effect and ±100 for the full control effect
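Cells expressing the human receptor were seeded at 1500 cells/well, incubated overnight at 37 degrees C in 5% CO2, then exposed to library compounds with dopamine controls for 90 minutes at 37 degrees C before luminescent detection.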
S2 tox: viability counter-screen for ATXN expression inhibitors; S2 cells (HEK-293 line with an ATXN2-luciferase reporter) viability, CellTiter-Fluor protease fluorescence, 24 h; Potency, µM (series often up to 56.7 µM), hits mostly cytotoxic; 0.49% of 400,000 active; AID 651635; note: potency is the fitted concentration of half-maximal effect; nearly all actives have a fitted effect of over 40% in size
The depositor's hits bear a star; i = inactive; ? = inconclusive; . = no result shown. Compounds with a hit are over-represented: about 4.8% of the library has one in this group of screens. Unless noted, calls come from the whole dose curve; as a rule, active = well fitted curve in the direction sought with a large enough effect; inconclusive = small, poorly fitted or top-dose-only effect, or another doubt; inactive = no such curve, though single readings can be large; an effect the other way counts as inactive or inconclusive.

SMILES	ATXN2 expr inh	HepG2 tox	TGFb inhibitor	D3 ag	DRD3 antagonist	S2 tox
CC(=O)N1CCc2cc(S(=O)(=O)NCCN3CCC(C)CC3)ccc21	-2%	-18%	13%	2	-58*	i
COc1ccc(/C=C/C(=O)O/N=C(\N)c2cccnc2)cc1OC	.	-6%	14%	3	0	i
COc1ccc(CN(CCC(c2ccc3c(c2)OCO3)c2ccccc2OC)C(C)=O)cc1 (stereo unspecified)	.	-31%	13µM*	0	.	.
COc1ccc(-c2cc(C(=O)Nc3c(Cl)cccc3Cl)no2)cc1OC	7%	-9%	-3%	13	.	?
COc1cc(/C=N/NC(=O)c2cc(-c3ccccc3Cl)nc3ccccc23)cc(OC)c1O	40%	5%	-32%	7	-11	i
O=C1/C(=C/c2ccncc2)SC(=S)N1C1CCS(=O)(=O)C1 (stereo unspecified)	-10%	20µM*	?	-4	-14	?
CC(=O)N1CCN(c2ccc(NC(=O)c3ccc(C(C)(C)C)cc3)cc2)CC1	?	-49%	-20%	17	-89*	?
C[C@]12CCC(=O)C=C1[C@@H]1C[C@@H]1[C@H]1[C@@H]3[C@@H]4C[C@@H]4[C@@]4(CCC(=O)O4)[C@@]3(C)CC[C@@H]12	?	.	.	-10	.	i
Cc1sc2ccccc2c1CNC[C@H]1O[C@@H](n2cnc(C(N)=O)n2)[C@H](O)[C@@H]1O	7%	7%	3%	48*	18	i
Cc1ccc(/C=C/c2onc(C)c2S(=O)(=O)N2CCC(C(=O)N3CC(C)Oc4ccccc43)CC2)cc1 (stereo unspecified)	.	-5%	-18%	-19	.	.
C=C(C)COc1ccc2c(C)c(CC(=O)N3C[C@H]4C[C@@H](C3)c3cccc(=O)n3C4)c(=O)oc2c1	-10%	-8%	4%	-7	-24	i
Cn1ncc2c(NCc3ccc(Cl)cc3)ncnc21	.	-7%	-16%	-19	.	.
CCOc1ccc(NC(=O)Nc2c[nH]c(=O)[nH]c2=O)cc1	14%	-1%	2%	4	.	i
COc1ccc(CCC(=O)NC2CC(=O)N(c3ccc(F)cc3)C2)cc1 (stereo unspecified)	.	-6%	-23%	-17	.	.
COc1ccccc1N1CCN(C(=O)CSc2nc(-c3ccc(C(C)C)cc3)no2)CC1	-17%	-25%	?	15	.	?
O=C(c1ccc(N2CCCC2)c([N+](=O)[O-])c1)N1CCN(CCO)CC1	-3%	7.9µM*	-3%	0	1	i
CC1(C)Nc2cccc3c(N=Nc4ccc(N=Nc5ccccc5)c5ccccc45)ccc(c23)N1	.	-29%	-4%	.	.	.
O=C(C1CCN(c2ncnc3c2nc2n3CCCCC2)CC1)N1CCN(c2ccc(Cl)cc2)CC1	.	8%	3%	5	.	.
CCN(CC)C(=O)CSC1=Nc2ccccc2C2=NC(c3ccccc3)C(=O)N12 (stereo unspecified)	136%	-17%	-16%	0	-62*	i
C=CCn1c(SCC(=O)Nc2sccc2C(N)=O)nc2sc(CC)cc2c1=O	-37%	-16%	8%	35*	75	?
O=C(Nc1cc(F)ccc1F)C1COc2ccccc2C1 (stereo unspecified)	3%	-4%	20%	6	.	i
COc1cc(-c2cnc3c(NC=O)cc(-c4cccc(C(F)(F)F)c4)cn23)cc(OC)c1OC	28µM*	-47%	?	7	6	?
O=C1c2ccccc2NC(c2cccc(F)c2)N1Cc1ccccc1 (stereo unspecified)	-28%	-49%	-17%	8	7	i
CCCCC(c1nnnn1CC1CCCO1)N1CCN(c2cc(Cl)ccc2C)CC1 (stereo unspecified)	-21%	7%	2%	0	-86*	i
COc1ccc(CN(Cc2ccco2)c2cnc(S(C)(=O)=O)nc2C(=O)Nc2ccc(F)cc2)cc1	1%	4%	8%	6	.	i
SMILES	ATXN2 expr inh	HepG2 tox	TGFb inhibitor	D3 ag	DRD3 antagonist	S2 tox
CCCn1c(=N)n(CC(O)COc2cccc(C)c2)c2ccccc21 (stereo unspecified)	?	-55%	-1%	1	32	?
O[C@H]1C[C@H](c2ccc(Cl)cc2)N(CC2CCCCC2)C[C@@H]1n1cc(C2CC2)nn1	?	16µM*	?	5	4	35µM*
N/C(=N\OC(=O)c1ccccc1Cl)c1ccccn1	16µM*	-61%	3%	1	6	i
O/N=C/c1cn(-c2ccccc2)nc1-c1ccccc1	-8%	-32%	?	45*	55	i
OCCC1CN(Cc2ccc(F)cc2Cl)CCN1CCc1ccccc1 (stereo unspecified)	-22%	-25%	-3%	-18	-99*	i
O=C(COC(=O)/C=C/c1cc(Br)ccc1F)Nc1ccc2[nH]c(=O)[nH]c2c1	-4%	-3%	1%	88*	-10	i
CCOc1ccc(/C=C2\SC(=O)N(CCNC(=O)C3COc4ccccc4O3)C2=O)cc1OC (stereo unspecified)	?	-3%	?	50*	105	?
CCc1cccc(C)c1NS(=O)(=O)c1cc2[nH]c(=O)c(=O)[nH]c2cc1C	15%	6%	6%	6	.	?
Cc1c(C(=O)N(Cc2ccc(N(C)C)cc2)CC2CCCO2)oc2ccc(Br)cc12 (stereo unspecified)	.	-41%	?	0	.	.
O=C1C=C(C2CCCCC2)C(=O)c2ccccc21	-4%	-17%	-24%	2	3	i
CCN(Cc1ccccc1)c1ccc(/C=C/c2nccc3ccccc23)cc1	.	-13%	0%	.	.	.
CC(C)CC1C(=O)N(Cc2cn(CCC3OCCO3)nn2)CCS(=O)(=O)N1Cc1ccc(-c2ccc(Cl)c(Cl)c2)cc1 (stereo unspecified)	?	-56%	11µM*	0	18	.
O=[N+]([O-])c1cc(Cl)c(O)c2ncccc12	20µM*	-5%	?	0	-20	?
O=C(/C=C/c1ccco1)Oc1cccc2cccnc12	-38%	-47%	?	-4	-11	?
CCOC(=O)Cc1ccc(Nc2nc(NC)nc3ccsc23)cc1	-16%	0%	6%	-23	-78*	?
Cc1cc(C)[n+]2[nH]c(N)c(N=Nc3ccccc3)c2n1	2%	13µM*	-13%	1	-4	?
O=C1C(Cl)=C(NCCN2CCCCC2)C(=O)c2ccccc21	14µM*	-92%	1.6µM*	-22	-63*	20µM*
COc1ccc(C(=O)NC(=S)Nc2cc3oc4ccccc4c3cc2OC)cc1	2%	0%	-7%	31*	35	i

High-throughput results from PubChem BioAssay.
